Calls of active or inactive are those of the source. How the source made its calls: active means hit-call score of the fitted dose curve at least 0.9, where 1 is the maximum; inactive means score below 0.9.

A short description of the test: STM_H9_OrnithineISnorm_perc: Stemina devTOX quickPredict H9 human embryonic stem cell (hESC)-based Assay for Ornithine (ORN) Metabolite Biomarker, Normalized (AID 2283712).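 Further: ornithine released into spent medium during last day measured by mass spectrometry.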 An excerpt: STM_H9_secretome utilizes undifferentiated H9 cells to measure relative changes in two metabolites, ornithine (ORN) and cystine (CYSS) in the secretome, targeting a critical drop in the ORN/CYSS ratio as a biomarker for developmental toxicity.STM_H9_OrnithineISnorm is one of 10 components calculated in the STM_H9_secretome assay. It measures the integrated area of the endogenous ornithine normalized to the spiked-in isotopically labeled standard and to the median value of the 0.1% DMSO neutral control treatment using UPLC-HRMS technology.Data from the assay component STM_H9_OrnithineISnorm_perc was analyzed at the assay endpoint STM_H9_OrnithineISnorm_perc in the positive analysis fitting direction relative to DMSO as the negative control and baseline of activity. Using a type of binding reporter, gain or loss-of-signal activity can be used to understand relative metabolite change.
H9 hESCs maintained in a pluripotent state were exposed to test compound for 72h with chemical replenishment with media replacement every 24h. Cell-conditioned media from the final 24-h treatment period was collected for analysis of the targeted biomarker, and cell viability of the corresponding cell layer was assessed. The chemical library was tested in blinded fashion. Each test plate included 1uM Methotrexate (MTX; Selleck Chemicals, Houston, Texas) as a positive reference, 5 nM MTX as a negative reference, 0.1% DMSO as the neutral (vehicle) control, and sample-level media blanks.H9 cell-conditioned media from the final 24-h treatment period was collected for analysis of the targeted biomarker and cell viability was measured from the corresponding cell layer. Cell viability was measured using the CellTiter-Fluor assay (Promega, Madison, Wisconsin) based on proteolytic cleavage of a substrate to fluorescent signal proportional to the number of living cells. The cell viability Relative Fluorescence Unit (RFU) was background corrected and normalized to mean RFU of the neutral control (0.1% DMSO). The collected H9-cell-conditioned media samples were processed for targeted biomarker analysis as described (Palmer et al., 2013). Briefly, spent media samples were deproteinized (40% acetonitrile) and processed for UPLC-HRMS. Data acquisition was performed using 4 separate UPLC-HRMS systems, consisting of an Agilent 1290 Infinity LC system (Agilent Technologies) interfaced with an Agilent high-resolution mass spectrometer (models G6520A, G6520B, G6530A, and G6224A). A Waters Acquity UPLC BEH Amide column (2.1mm x 50mm, 1.7lm particle size; Waters, Milford, Massachusetts) maintained at 40C was applied for separation of metabolites using a 6.5min solvent gradient with 0.1% formic acid in water and 0.1% formic acid in acetonitrile (1.0ml/min flow rate). Data were acquired using MassHunter Acquisition software (version B 04.00, Agilent Technologies). The extracted ion chromatogram (EIC) areas for ORN, CYSS, and their respective spike-in C13-standards were determined using the Agilent MassHunter Quantitative Analysis software, version B.05.00 or newer (Agilent Technologies), and data were normalized as described in Palmer et al. (2017).
On to `CCCCC(CC)COC(=O)CC(C(=O)OCC(CC)CCCC)S(=O)(=O)O` (stereo not drawn), for which the outcome was inactive. As to `COc1ccc(S(=O)(=O)N2C(=O)[C@@](c3ccccc3OC)(N3C[C@H](O)C[C@H]3C(=O)N(C)C)c3cc(Cl)ccc32)c(OC)c1`, the AC50 is 5.99 µM (active).

Take `Nc1ccccc1N`: the AC50 was 7.65 µM (active). Consider `OC[C@@H](O)[C@@H](O)[C@H](O)[C@H](O)CO`, for which the result was inactive.

In the case of `Cc1oc(-c2ccccc2)nc1CCOc1cccc2c1ccn2CCC(=O)O`, the result was inactive.

In the case of `O=c1[nH]cc(F)c(=O)[nH]1`, the half-maximal activity concentration (AC50) was 4.61 µM (active). Take `COC(=O)c1ccc(O)cc1`: the AC50 is 0.091 µM (active). Turning to `O=C(O)Cc1ccccc1Nc1c(Cl)cccc1Cl`, the result was inactive. As for `CCCc1cc(=O)[nH]c(=S)[nH]1`, the outcome was inactive.

Consider `O=c1c(O)c(-c2ccc(O)c(O)c2)oc2cc(O)cc(O)c12`, for which the outcome was inactive. Take `Cc1cccc(Nc2cc(Cl)nc(SCC(=O)O)n2)c1C`: the result was inactive. In the case of `CC1=C(/C=C/C(C)=C/C=C/C(C)=C/CO)C(C)(C)CCC1`, the outcome was inactive. In the case of `COc1ccc2c(c1)c(CC(=O)O)c(C)n2C(=O)c1ccc(Cl)cc1`, the AC50 is 82.5 µM (active). As for `COCCOCCOC`, the result was inactive.

In the case of `CCOc1ccc2c(c1)C(C)=CC(C)(C)N2`, the outcome was inactive.

As for `NC(=O)Cn1c(=O)cc(CCN2CCN(c3nccc4sccc34)CC2)c2ccc(F)cc21`, the half-maximal activity concentration (AC50) was 0.0187 µM (active).

Take `Oc1ccc2ccccc2c1N=Nc1ccccc1`: the result was inactive. Turning to `Cc1cc(NC(=O)C(=O)O)cc(C)c1Oc1ccc(O)c2c1CCC2`, the result was inactive. As to `Cc1nc(-c2ccc3c(c2)CCN(CCC2CCC(NC(=O)/C=C/c4ccc(F)cc4)CC2)CC3)no1` (stereo not drawn), the result was inactive. For the molecule `CCCCc1ccc2c(n1)[C@@H](c1ccc(OC)cc1C[C@H](C)C(=O)O)[C@H](C(=O)O)[C@H]2c1ccc2c(c1)OCO2`, the result was inactive.

As for `CN1CCN(Cc2cc(-c3ccc4[nH]c(=O)oc4c3)co2)[C@@H](c2ccc(F)cc2)C1`, the outcome was inactive. With `Cc1c(C(=O)O)c(O)cc2c1C(=O)c1c(O)c([C@@H]3O[C@H](CO)[C@@H](O)[C@H](O)[C@H]3O)c(O)c(O)c1C2=O`, the outcome was inactive.

Consider `CC(CO)OC(C)CO` (stereo not drawn) (tested in a mixture with another compound), for which the result was inactive.

The values are drawn from PubChem BioAssay (EPA / NIEHS).
